Test results published in PubChem BioAssay (EPA / NIEHS).
Results filed as inconclusive are left out. Some compounds were tested as several samples or in several runs, with calls that do not always agree. The source made the active and inactive calls. How the source made its calls, unless noted: active means hit-call score of the fitted dose curve at least 0.9, where 1 is the maximum; inactive means score below 0.9.

Columns and labels:
[1] = CCTE_Shafer_MEA_dev_network_spike_peak: CCTE's Neural Network Formation Assay for Mean Number of Electrodes in Network Spike, Shafer Lab (AID 2284049);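 on AC50: fitted for loss of signal meaning fewer electrodes in network spikes than DMSO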
Procedure, shortened: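 Continuous 12-day exposure of rat cortical cultures, starting at plating, on MEA plates. Endpoint: electrodes participating in network-spike peaks, AUC across DIV 5–12, DMSO as negative control.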

[2] = CCTE_Shafer_MEA_dev_spike_duration_mean: CCTE's Neural Network Formation Assay for Mean Spike Duration, Shafer Lab (AID 2284051);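 further: mean network spike duration pooled as area under curve over DIV 5 to 12 recordings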;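 on AC50: potency for a decrease in mean network spike duration versus DMSO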
Procedure, shortened: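 Spontaneous activity was recorded on days 5, 7, 9 and 12 from rat cortical cultures grown on microelectrode arrays and dosed continuously from day 0, with media and compound renewed after the DIV 5 and 9 recordings. Network-spike duration was collapsed by area under the curve.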

[3] = CCTE_Shafer_MEA_dev_network_spike_duration_std: CCTE's Neural Network Formation Assay for Standard Deviation of Network Spike Duration, Shafer Lab (AID 2284052);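 further: hits are decreases in network spike duration SD versus DMSO vehicle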
Procedure, shortened: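 Network spike duration variability was collapsed across recordings on days 5, 7, 9 and 12 by trapezoidal area-under-curve and fitted downward against DMSO. Cultures were rat cortical neurons on PEI-coated MEA plates, dosed continuously from plating, refed with compound DIV 5/9.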

[4] = CCTE_Shafer_MEA_dev_per_network_spike_spike_number_mean: CCTE's Neural Network Formation Assay for Mean Number of Spikes in a Network Spike, Shafer Lab (AID 2284053);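 on AC50: fitted as decrease in spikes per network spike relative to DMSO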
Procedure, shortened: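 Mean spike count within each network spike, taken in a 0.05 s window at its peak, was recorded on days 5, 7, 9 and 12 and integrated as trapezoidal area under the curve. Rat cortical cultures on MEA plates received continuous compound from day 0, refreshed at medium changes on DIV 5 and 9.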

[5] = CCTE_Shafer_MEA_dev_LDH: CCTE's Lactate Dehydrogenase Assay for Cytotoxicity in the Neural Network Formation Assay, Shafer Lab (AID 2284068; active means hit-call score of the fitted dose curve at least 0.9, where 1 is the maximum;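 further: exposure for twelve days from plating with re-dosing on DIV 5 and 9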)
Procedure, shortened: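 Primary rat cortical neurons were cultured on PEI-coated MEA plates and exposed from plating through day 12, with compound renewed at medium changes on DIV 5 and 9. LDH activity was read spectrophotometrically; loss of signal versus DMSO indicates reduced viability.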

DIO2 (gene 1734) = test: CCTE_GLTED_hDIO2: CCTE's human Deiodinase 2 (DIO2) Inhibition Assay, Great Lakes Toxicology and Ecology Division (GLTED) Lab (AID 2284050; active means hit-call score of the fitted dose curve at least 0.9, where 1 is the maximum)
Procedure, shortened: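 Iodide released by human deiodinase 2 over 3 h with test chemical, measured spectrophotometrically via Sandell-Kolthoff cerium/arsenic reaction. Run n=3; inhibition referenced to DMSO.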

DIO3 (gene 1735) = test: CCTE_GLTED_hDIO3: CCTE's human Deiodinase 3 (DIO3) Inhibition Assay, Great Lakes Toxicology and Ecology Division (GLTED) Lab (AID 2284055; active means hit-call score of the fitted dose curve at least 0.9, where 1 is the maximum;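 further: potency is for inhibition seen as loss of released iodide signal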)
Procedure, shortened: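 Inhibition is read as reduced iodide release, measured spectrophotometrically by the Sandell-Kolthoff cerium/arsenic reaction. Adenovirus-expressed human DIO3 enzyme is exposed to chemical for 3 h, n=3 plates. Iodinated chemicals, nitrite, iron or thiocyanate may interfere.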

[6] = CCTE_Shafer_MEA_acute_AB: CCTE's Alamar Blue Assay for Cytotoxicity in the Neural Acute Assay, Shafer Lab (AID 2284069; active means hit-call score of the fitted dose curve at least 0.9, where 1 is the maximum;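 further: active compounds lower the viability signal compared with DMSO wells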)
Procedure, shortened: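 Resazurin reduction (CellTiter Blue, 1:6 in fresh medium) read at ex 544/em 590 nm marks viability loss relative to DMSO. Cells: primary rat cortical neuron networks on microelectrode arrays, treated after baseline recording at 13 or 15 days in vitro.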

[7] = CCTE_Shafer_MEA_acute_LDH: CCTE's Lactate Dehydrogenase Assay for Cytotoxicity in the Neural Acute Assay, Shafer Lab (AID 2284086; active means hit-call score of the fitted dose curve at least 0.9, where 1 is the maximum;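 further: active means LDH release rises above DMSO vehicle level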)
Procedure, shortened: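 LDH released during 40 min compound exposure of primary rat cortical cultures, quantified by absorbance at 490 nm in collected medium. Fitting direction positive versus DMSO vehicle.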

[8] = CCTE_Shafer_MEA_dev_AB: CCTE's Alamar Blue Assay for Cytotoxicity in the Neural Network Formation Assay, Shafer Lab (AID 2284083; active means hit-call score of the fitted dose curve at least 0.9, where 1 is the maximum;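 further: resazurin reduction fluorescence as viability of cultured neurons; twelve days of exposure from plating with re-dosing on DIV 5 and 9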)
Procedure, shortened: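 Resazurin fluorescence, relative to DMSO, gauges viability after twelve days of exposure that began at plating of rat cortical neurons (1.5 x 10^5 cells/well, 48-well MEA); treatment renewed with full medium exchange on DIV 5 and 9.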

Compound: O=S(=O)(O)CCC(F)(F)C(F)(F)C(F)(F)C(F)(F)F
- outcome [1]: inactive
- outcome [2]: inactive
- outcome [3]: inactive
- outcome [4]: inactive
- outcome [5]: inactive

Compound: O=S(=O)(O)CCC(F)(F)C(F)(F)C(F)(F)C(F)(F)C(F)(F)C(F)(F)C(F)(F)C(F)(F)F
- outcome [1]: inactive
- outcome [2]: inactive
- outcome [3]: inactive
- outcome [4]: inactive

Compound: OCC(F)(F)C(F)(F)C(F)(F)C(F)(F)C(F)(F)C(F)(F)CO
- outcome [1]: inactive
- outcome [2]: inactive
- outcome [3]: inactive
- outcome [4]: inactive
- outcome [5]: inactive

Compound: NC(=O)C(F)(F)C(F)(F)C(F)(F)F
- outcome [1]: inactive
- outcome [2]: inactive
- outcome [3]: inactive
- outcome [4]: inactive
- outcome [5]: inactive

Compound: CCCCCCCC/C=C\CCCCCCCC(=O)OCC(O)CO (centres undefined)
- AC50 (DIO2 (gene 1734)): 38.5 µM (active)
- AC50 (DIO3 (gene 1735)): 21.3 µM (active)

Compound: NC(=O)C(F)(F)C(F)(F)C(F)(F)C(F)F
- outcome [1]: inactive
- outcome [2]: inactive
- outcome [3]: inactive
- outcome [4]: inactive
- outcome [5]: inactive

Compound: C=CC(=O)OCC(F)(F)C(F)(F)C(F)(F)C(F)(F)C(F)(F)C(F)(F)C(F)(F)C(F)F
- AC50 (DIO2 (gene 1734)): 10.3 µM (active)

Compound: C=C(C)C(=O)OCC(F)(F)C(F)(F)C(F)(F)C(F)F
- AC50 (DIO2 (gene 1734)): 34 µM (active)
- AC50 (DIO3 (gene 1735)): 14.2 µM (active)

Compound: OC(O)C(F)(F)C(F)(F)F
- outcome [1]: inactive
- outcome [2]: inactive
- outcome [3]: inactive
- outcome [4]: inactive
- outcome [5]: inactive

Compound: CCCCCCCCCCCCCC[P+](CCCC)(CCCC)CCCC
- AC50 (DIO2 (gene 1734)): 17.1 µM (active)
- AC50 (DIO3 (gene 1735)): 3.56 µM (active)

Compound: CCCCCCCC/C=C\CCCCCCCC(=O)N(C)CC(=O)O
- AC50 (DIO2 (gene 1734)): 55.6 µM (active)
- AC50 (DIO3 (gene 1735)): 22 µM (active)

Compound: CCN=C1C=CC(=C(c2ccc(N(CC)CC)cc2)c2ccc(N(CC)CC)cc2)c2ccccc21
- AC50 (DIO2 (gene 1734)): 42 µM (active)
- AC50 (DIO3 (gene 1735)): 8.42 µM (active)
- AC50 [6]: 6.86 µM (active)
- outcome [7]: inactive

Compound: O=S(=O)(Cl)C(F)(F)C(F)(F)C(F)(F)C(F)(F)C(F)(F)C(F)(F)C(F)(F)C(F)(F)F
- AC50 (DIO2 (gene 1734)): 66 µM (active)

Compound: OCC(F)(F)C(F)(F)C(F)(F)C(F)(F)C(F)(F)C(F)(F)C(F)(F)C(F)(F)CO
- AC50 [1]: 22.5 µM (active)
- AC50 [2]: 15 µM (active)
- outcome [3]: inactive
- outcome [4]: inactive
- AC50 [5]: 23.3 µM (active)
- AC50 [8]: 24.4 µM (active)

Compound: C=CC(=O)OCC(F)(F)C(F)(F)C(F)(F)COC(=O)C=C
- AC50 [1]: 4.61 µM (active)
- AC50 (DIO2 (gene 1734)): 26.3 µM (active)
- AC50 [2]: 5.18 µM (active)
- outcome [3]: inactive
- AC50 [4]: 4.72 µM (active)
- AC50 (DIO3 (gene 1735)): 45.1 µM (active)
- AC50 [5]: 5.84 µM (active)
- AC50 [8]: 7.96 µM (active)

Compound: CCN(CCO)S(=O)(=O)C(F)(F)C(F)(F)C(F)(F)C(F)(F)C(F)(F)C(F)(F)C(F)(F)C(F)(F)F
- outcome [1]: inactive
- outcome [2]: inactive
- outcome [3]: inactive
- outcome [4]: inactive
- AC50 [5]: 10.1 µM (active)
- outcome [5]: inactive
- outcome [8]: inactive

Compound: O=C(O)C(F)(F)C(F)(F)C(F)(F)OC(F)(F)F
- outcome [1]: inactive
- outcome [2]: inactive
- outcome [3]: inactive
- outcome [4]: inactive
- outcome [5]: inactive

Compound: NC(O)(C(F)(F)F)C(F)(F)F
- AC50 [1]: 0.00434 µM (active)
- outcome [1]: inactive
- outcome [2]: inactive
- outcome [3]: inactive
- outcome [4]: inactive
- outcome [5]: inactive

Compound: OCC(F)(F)C(F)(F)C(F)(F)CO
- outcome [1]: inactive
- outcome [2]: inactive
- outcome [3]: inactive
- outcome [4]: inactive
- outcome [5]: inactive

Compound: NC(=O)C(F)(F)C(F)(F)C(F)(F)C(F)(F)C(N)=O
- outcome [1]: inactive
- outcome [2]: inactive
- outcome [3]: inactive
- outcome [4]: inactive
- outcome [5]: inactive

Compound: CCN=c1cc2oc3cc(NCC)c(C)cc3c(-c3ccccc3C(=O)OCC)c-2cc1C
- AC50 (DIO2 (gene 1734)): 154 µM (active)
- AC50 (DIO3 (gene 1735)): 157 µM (active)

Compound: CO[Si](C)(CCC(F)(F)C(F)(F)C(F)(F)C(F)(F)C(F)(F)C(F)(F)F)OC
- outcome [1]: inactive
- outcome [2]: inactive
- outcome [3]: inactive
- outcome [4]: inactive
- outcome [5]: inactive

Compound: OCC(O)CC(F)(F)C(F)(F)C(F)(F)C(F)(F)F (centres undefined)
- outcome [1]: inactive
- outcome [2]: inactive
- outcome [3]: inactive
- outcome [4]: inactive

Compound: FC(F)(F)C(F)(F)C(F)(F)C(F)(F)C(F)(F)C(F)(F)C(F)(F)CCI
- outcome [1]: inactive
- outcome [2]: inactive
- outcome [3]: inactive
- outcome [4]: inactive
- outcome [5]: inactive

Compound: CNS(=O)(=O)C(F)(F)C(F)(F)C(F)(F)C(F)(F)C(F)(F)C(F)(F)C(F)(F)C(F)(F)F
- outcome [1]: inactive
- outcome [2]: inactive
- outcome [3]: inactive
- outcome [4]: inactive
- outcome [5]: inactive

Compound: CCCCCCCCCCCCC[N+](C)(C)Cc1ccccc1
- AC50 (DIO2 (gene 1734)): 22.2 µM (active)
- AC50 (DIO3 (gene 1735)): 17 µM (active)

Compound: CCCCCCCCn1sc(Cl)c(Cl)c1=O
- AC50 (DIO2 (gene 1734)): 26 µM (active)
- AC50 (DIO3 (gene 1735)): 7.82 µM (active)

Compound: C=CC(=O)OCCC(F)(F)C(F)(F)C(F)(F)C(F)(F)F
- AC50 [1]: 23.5 µM (active)
- AC50 (DIO2 (gene 1734)): 31.5 µM (active)
- AC50 [2]: 22.7 µM (active)
- outcome [3]: inactive
- AC50 [4]: 15 µM (active)
- AC50 (DIO3 (gene 1735)): 51.8 µM (active)
- AC50 [5]: 15 µM (active)
- AC50 [8]: 21.8 µM (active)

Compound: OCCCCC(F)(F)C(F)(F)C(F)(F)C(F)(F)F
- outcome [1]: inactive
- outcome [2]: inactive
- outcome [3]: inactive
- outcome [4]: inactive
- outcome [5]: inactive
- outcome [8]: inactive
